Pf growth 96h: P. falciparum growth inhibition at 96 hour, primary screen for plastid delayed-death inhibitors | P. falciparum luciferase reporter growth, 96 h | Potency, µM (top dose mostly 28.7 µM), for inactives: at the highest dose activity change, negative = inhibition, hits mostly inhibitors | actives 6.9% (n = 320,000) | AID 504834; active = well fitted inhibition curve with a large enough effect; inconclusive = small, poorly fitted or top-dose-only effect, or another doubt; inactive = no such curve, though single readings can be large or run the other way; note: % is set by controls: 0 for no effect and ±100 for the full control effect
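P. falciparum expressing integrated firefly luciferase grown in erythrocytes (2% hematocrit, 0.05% parasitemia final) with compounds for 96 hours at 37 C, 5% CO2. Growth inhibition read as loss of luminescence after adding luciferase detection reagent.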
RE007 growth inh: less growth of the S. pombe RE007 Vpr strain; S. pombe RE007 Vpr strain, BacTiter-Glo ATP luminescence, 24 h; Potency, µM (doses to about 92.2 µM), inactives show at the top dose activity change, negative = less growth, actives largely listed as inhibitors; actives 0.21% (n = 360,000); active = well fitted falling curve with a large enough effect; inconclusive = small, poorly fitted or top-dose-only effect; inactive = no such curve, though single readings can be large or run the other way; note: % is set by controls: 0 for no effect and ±100 for the full control effect; nearly all actives have a fitted effect of over 50% in size
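Fission yeast RE007 carrying one integrated HIV-1 vpr copy, seeded at OD 0.01 in PMG+AL medium with 23 nL pinned compound. Grown 24 h at 30 degrees; viability read by BacTiter-Glo luminescence after 5 min.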
Pf growth 48h: inhibits P. falciparum growth in the first generation, 48 h; Potency, µM (titrated, usually from 28.7 µM), inactives show at the highest dose activity change, negative = inhibition, hits mostly inhibitors; actives 5.9% (n = 310,000); P. falciparum luciferase growth in erythrocytes, 48 h; active = well fitted inhibition curve with a large enough effect; inconclusive = small, poorly fitted or top-dose-only effect, or another doubt; inactive = no such curve, though single readings can be large or run the other way; note: % is set by controls: 0 for no effect and ±100 for the full control effect
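Parasite viability was followed by luminescence of a genomically integrated firefly luciferase. Cultures held 0.1% parasitemia at 2% hematocrit (final), incubated under 5% CO2 at 37 C.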
NS1 function inh: inhibitors of influenza NS1 protein function; Potency, µM (titrated, usually from 46.1 µM), for the others: at the highest dose activity, positive = more growth; actives 0.4% (n = 270,000); AID 2326; note: actives are rising curves; nearly all actives have a fitted effect of over 50% in size
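In this qHTS, NS1 from influenza A is expressed in budding yeast, where it slows growth. Cells are switched from glucose to 2% galactose medium (pH 6.0, -URA), treated with compound, and growth recovery is read at OD600.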
SARS PLpro yeast: blocks SARS-CoV papain-like protease in a yeast assay; S. cerevisiae expressing SARS-CoV PLpro, growth rescue; actives 0.19% (n = 330,000); Potency, µM (top dose mostly 32.9 µM), for the others: top-dose activity, positive = growth rescue, actives largely listed as activators; AID 485353; note: 0% is about no effect; nearly all actives have a fitted effect of over 55% in size
Starred values were filed as active, the others as inactive; ? = inconclusive; . = no result shown; ! = a repeat was not active; [ ] = remark or other dose. Only some compounds are listed: those with a hit (about 9.5% of all), similar ones and a draw of the others. Unless noted, calls come from the whole dose curve. Potency is the fitted concentration of half-maximal effect.

SMILES	Pf growth 96h	RE007 growth inh	Pf growth 48h	NS1 function inh	SARS PLpro yeast
O=C(Nc1cccnc1)c1cccc(S(=O)(=O)N2CCc3ccccc32)c1	3.29µM*	5.9%	10.4µM*	.	0.4%
Cc1ccc2[nH]c3c(=O)n(CC(=O)Nc4ccccc4N4CCN(C)CC4)ncc3c2c1	?	-1.7%	?	7.9%	0.9%
O=c1oc2ccccc2c(O)c1CN1CCCCC1	14.7µM*	7.5%[3.69 µM]	34.8%	-54.4%	-4.3%
CN(C)c1ccc(/C=C(/NC(=O)c2ccccc2)C(=O)N/N=C/c2ccc([N+](=O)[O-])c(O)c2)cc1	5.22µM*	-1.9%	13.1µM*	?	-1.6%
Cc1cccc(N2CCN(C(=O)C3CCN(c4ncnc5c4nc4n5CCCCC4)CC3)CC2C)c1 (stereo not drawn)	11.7µM*	-21.7%	0.0%	9.5%	-54.3%
COc1ccc(C2C3=C(N=C4SCC(=O)N42)c2ccccc2CC3)cc1OC (stereo not drawn)	14.3%	16.3%	2.33µM*	9.6%	-6.6%
CC(C)(C)OC(=O)NCCCCCNC(=O)c1[nH]cnc1C(=O)Nc1ccccc1	?	1.8%	?	.	4.2%
CC(=O)OC1CC(OC2C(O)CC(OC3C(O)CC(OC4CCC5(C)C(CCC6C5CC(O)C5(C)C(C7=CC(=O)OC7)CCC65O)C4)OC3C)OC2C)OC(C)C1OC1OC(CO)C(O)C(O)C1O (stereo not drawn)	.	16.9%	.	.	.
Cc1cc(S(=O)(=O)Nc2ccc(C(=O)NCC3(N(C)C)CCCCC3)cc2)ccc1F	10.4µM*	-1.4%	?	.	9.6%
CC(=O)NC(Cc1ccc(C)cc1)C(=O)NC1CCN(c2ncccc2[N+](=O)[O-])CC1 (stereo not drawn)	-10.4%	-3.6%	0.5%	14.5%	3.2%
CCn1c(SCC(=O)Nc2ccccc2)nc2nc3c(cc2c1=O)COC(C)(C)C3	?	-17.9%	?	1.9%	4.5%
O=C(O)c1ccc(O)c2ncccc12	?	.	?	.	-2.9%
CCCOP(=O)(OCCC)c1c([N+](=O)[O-])cc(C(F)(F)F)cc1[N+](=O)[O-]	9.28µM*	3.1%	.	-5.4%	-7.4%
C[C@@H]1O[C@@H](O[C@H]2C[C@@H](O)[C@@]3(CO)[C@H]4[C@H](O)C[C@]5(C)[C@@H](C6=CC(=O)OC6)CC[C@]5(O)[C@H]4CC[C@@]3(O)C2)[C@@H](O)[C@H](O)[C@H]1O	-2.5%	.	-6.2%	0.1%	.
CCN(CC)CCCNC(=O)C1c2ccccc2Oc2ccccc21	-2.7%[5.75 µM]	-7.4%	-1.4%	6.3%	-2.1%
O=C(OCC(=O)N1CCCCC1)c1cc2ccccc2cc1O	9.28µM*	-29.8%	52.0%	-32.3%	-5.2%
COc1cc(OC)cc(C(=O)N(CCCN2C(=O)c3cccc4cccc(c34)C2=O)c2cccc(OC)c2)c1	-99.3%	8.6%	9.28µM*	?	10.5%
Cc1ccc2c(c1)c1c(n2CC(O)CNC2CCCCC2)CCCC1 (stereo not drawn)	26.0%	-4.0%	2.94µM*	-3.0%	-0.4%
COC(=O)CCC(=O)Nc1cccc([N+](=O)[O-])c1	11.7µM*	0.4%	14.0%	.	2.5%
Cc1cc(C(=O)NC(C)C2CCCO2)c(C)o1 (stereo not drawn)	-21.0%	-20.1%	-1.7%	6.6%	-3.1%
COc1ccc(CCC(=O)NCCS(=O)(=O)N2CCN(c3ccc(OC)cc3)CC2)cc1	-0.5%	-3.3%	6.6%	-2.5%	-2.2%
O=C1c2ccccc2C(=O)N1Cc1ccc2c(c1)OCO2	.	16.8%	9.7%	-27.0%	-6.2%
CC(C)N(C(=O)c1nn(C)c2c1CSc1ccccc1-2)C1CCCCC1	2.08µM*	-12.1%	-23.5%	14.7%	-4.7%
CCOC(=O)C1(CCc2ccccc2)CCN(Cc2cccc3cnccc23)CC1	7.38µM*	0.7%	?	1.1%	-1.0%
COc1ccc(C2C3=C(N=C4SCC(=O)N42)c2ccccc2CC3)cc1 (stereo not drawn)	11.7µM*	-11.3%	?	7.2%	1.4%
SMILES	Pf growth 96h	RE007 growth inh	Pf growth 48h	NS1 function inh	SARS PLpro yeast
COc1ccc(C(=O)Nc2ccc(NC(=O)C3CC3)nc2)cc1	10.4µM*	19.4%	9.0%	-3.5%	4.1%
CCOC(=O)C(CCc1ccccc1)NC(C)C(=O)N1Cc2cc(OC)c(OC)cc2CC1C(=O)O (stereo not drawn)	12µM*	.	?	.	.
Cc1ccccc1N=CC=C1OC(C)(C)C(C)(C)O1	36.1%	-17.3%	8.28µM*	21.5%	9.1%
CCCS(=O)(=O)NC(=O)C1(C)CCN(C(=O)c2ccc(SC(F)(F)F)cc2)C1 (stereo not drawn)	.	6.4%	.	.	.
O=S(=O)(c1cccc(F)c1)N1CCN(Cc2cc3c(cc2Br)OCCO3)CC1	?	-1.5%	9.28µM*	.	7.1%
Cc1ccccc1NC(=O)Cc1nc(CCl)cs1	?	0.0%	?	4.7%	9.8%
COc1cc2ncnc(NCc3ccc(C)cc3)c2cc1OC	?	13.8%	?	12.3%	2.4%
CCC(=O)NC(c1ccco1)c1cc(Cl)c2ccccc2c1O (stereo not drawn)	?	.	3.2%	.	-0.8%
COc1ccccc1C(CC(=O)Nc1nccs1)c1ccco1 (stereo not drawn)	6.57µM*	-5.0%	2.94µM*	2.6%	5.5%
O=C(Nc1ccc2oc(-c3ccccc3F)nc2c1)c1ccc([N+](=O)[O-])o1	34.6%	2.6%	?	3.4%	-1.9%
O=C(NCc1ccc(Cl)cc1)c1ccc(S(=O)(=O)N2CCCCC2)cc1	?	1.7%	?	.	-5.5%
CC(=O)c1cccc(NC(=O)COC(=O)CCC(=O)c2cccs2)c1	?	2.3%	47.1%	.	-4.4%
COc1ccc(CCNc2oc(COc3ccccc3Cl)nc2C#N)cc1OC	3.7µM*	-5.6%	8.28µM*	-66.7%	0.3%
Cc1ccc(C(O)c2ncc(-c3ccc(F)cc3)[nH]2)c(C)c1 (stereo not drawn)	.	-4.9%	.	.	.
O=C(NCCCN1CCCC1=O)Nc1ccccc1F	11.3%	10.1%	42.0%	-2.1%	-2.9%
COCc1ccc(C(=O)N2CCCC(C(=O)c3ccc(SC)cc3)C2)s1 (stereo not drawn)	?	2.1%	-6.1%	-30.9%	-2.9%
CCOC(=O)C1(CCc2ccccc2)CCN(C(=O)CN2CCOC2=O)CC1	1.65µM*	-6.8%	26.2%	-1.7%	1.2%
CCCNCCC(c1ccco1)c1ccccc1OC (stereo not drawn)	23.0%	-7.6%	-35.0%	26.6%	3.0%
Cc1noc(C(=O)Nc2ccc(Cl)cc2)c1Cl	68.4%	.	21.9%	-1.8%	5.1%
CCOC(=O)c1ccc(N2C(=O)c3n[nH]c(-c4ccco4)c3C2c2cccc([N+](=O)[O-])c2)cc1 (stereo not drawn)	57.5%	0.1%	8.28µM*	?	4.1%
C[C@H]1O[C@@H](O[C@H]2[C@@H](O)C[C@H](O[C@H]3[C@@H](O)C[C@H](O[C@H]4CC[C@@]5(C)[C@H](CC[C@@H]6[C@@H]5C[C@@H](O)[C@]5(C)[C@@H](C7=CC(=O)OC7)CC[C@]65O)C4)O[C@@H]3C)O[C@@H]2C)C[C@H](O)[C@@H]1O	7.57µM*!	-0.8%	?	-11.7%	3.8%
COC(=O)c1ccc2c(=O)n(CCN3CCOCC3)c(SCC(=O)Nc3ccc(C)cc3)nc2c1	11.7µM*	3.3%	0.0%	-34.8%	3.5%
COc1ccc(N(C)S(=O)(=O)c2cccc(C(=O)N3CCN(Cc4ccc5c(c4)OCO5)CC3)c2)cc1	13.1µM*	-2.7%	?	.	1.7%
CCNc1nc(NCC)n2c(SCC(=O)Nc3ccccc3Cl)nnc2n1	?	1.1%	?	.	11.9%
CCCCC(=O)N(C)c1c(CC)nc2c(OCC(N)=O)cccn12	.	0.7%	.	.	.
